Screening data as filed in PubChem.
Shown are actives, neighbours in structure and some others; about 1.3% of the full set was active somewhere.
SRC2 inh: human SRC2 (NCOA2) inhibition; Q15596; HEK293 GAL4-SRC2 luciferase reporter, luminescence; inhibition, % at 9 µM; hit rate 0.17% among 370,000;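 active = inhibition above the mean inhibition of all tested compounds plus 3 SD, set per campaign, cut at about 52% in these data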;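 also: 0% = DMSO treated cells and 100% = cells given Gossypol at 36 µM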
Gli-Sufu block: blocks Gli-Sufu signaling in a luciferase reporter. Sufu-KO-LIGHT fibroblasts, Gli luciferase reporter luminescence. inhibition, % at 5 µM. hit rate 0.74% among 340,000;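 active = inhibition above about 55%, limit read from the data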;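 also: 0% = DMSO-treated cells and 100% = wells with medium but no cells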
NR2F2 inh: NR2F2 (human) inhibition, primary screen; P24468; HEK293T NGFI-A luciferase reporter, luminescence; inhibition, % at 8.6 µM; AID 686940; hit rate 0.7% among 370,000;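 active = inhibition above a per-plate cutoff, mean inhibition of test wells between control levels plus 3 SD, cut at about 38% in these data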;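 also: cells cotransfected with COUP-TFII expression vector driving the NGFI-A reporter; 0% = median of COUP-TF2 test wells and 100% = reporter-only cells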
NCOA1 inh: inhibitors of human steroid receptor coactivator 1 (SRC1); Q15788; HEK293 GAL4-SRC1 luciferase reporter, luminescence; inhibition, % at 3.6 µM; hit rate 0.12% among 360,000; AID 588354;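 active = inhibition above the campaign mean plus 3 SD, with each screening campaign given its own cutoff, cut at about 60% in these data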;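 also: 0% = DMSO treated cells and 100% = gossypol at 36 µM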
NCOA3 inh: human NCOA3 inhibition; HEK293 GAL4-SRC3 luciferase reporter, luminescence; hit rate 0.17% among 360,000; AID 588352; inhibition, % at 3.6 µM;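 active = inhibition above a per-campaign cutoff, the mean of all compounds plus 3 SD, cut at about 60% in these data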;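 also: 0% = DMSO-treated cells and 100% = gossypol-treated cells at 36 µM; higher means less SRC3-driven luciferase light from the GAL4 reporter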
LRH-1 inv ag: suppresses constitutive activity of human LRH-1; HEK293T StAR-luciferase reporter, LRH-1 transfected, 24 h; inhibition, % at 3.6 µM; hit rate 0.13% among 360,000;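 active = inhibition above the mean inhibition of all tested compounds plus 3 SD, cut at about 73% in these data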;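 also: 0% = DMSO wells and 100% = reporter-only cells lacking LRH-1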
Gli-Sufu confirm: confirmation of Gli-SUFU pathway antagonists. shares compounds with Gli-Sufu block. Sufu-KO-LIGHT cells, Gli luciferase reporter, luminescence. inhibition, % at 5 µM. hit rate 40% among 2,500. AID 602428;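 active = mean inhibition at 5 µM reaching about 45%, limit read from the data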;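 also: plate controls were DMSO-treated cells for no effect and wells lacking cells for full effect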
SufuKO cytotox: cytotoxicity counter-screen for Gli-SUFU antagonists | shares compounds with Gli-Sufu block | hit rate 32% among 2,500 | AID 651994 | Sufu-KO-LIGHT cells cytotoxicity, ATP luminescence | cytotoxicity, % at 5 µM;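 active = mean cytotoxicity at 5 µM above about 25%, limit read from the data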;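 also: cells exposed to compound overnight for roughly 16 to 18 hours; plate controls were DMSO wells with cells for no effect and medium without cells for full effect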
Wnt3a counter: inhibits Wnt3a reporter, counter-screen for Gli-SUFU antagonists. shares compounds with Gli-Sufu block. Wnt-LIGHT cells, Wnt3a-driven luciferase reporter, luminescence. inhibition, % at 6.25 µM. hit rate 20% among 2,500;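 active = mean inhibition above about 25%, limit read from the data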
Active calls of the source: *; · = no result given.

SMILES | SRC2 inh | Gli-Sufu block | NR2F2 inh | NCOA1 inh | NCOA3 inh | LRH-1 inv ag | Gli-Sufu confirm | SufuKO cytotox | Wnt3a counter
CCOC(=O)c1cccc(-c2cc(C(C)=O)c3n(c2=O)CCC3)c1 | -2.4 | · | -23.3 | · | · | · | · | · | ·
CCOC(=O)Cn1c(Br)nc2c1c(=O)[nH]c(=O)n2C | 3.3 | 98.8* | 9.8 | 0.2 | -3.7 | -1.7 | 11.5 | 7.4 | -15.2
CN(C(=O)CCNC(=O)N1CC(=O)Nc2ccccc21)C1CCCCC1 | 10.2 | 57.2* | 15.0 | -1.5 | 10.8 | 1.9 | 15.1 | 20.1 | -10.1
CC(=O)NC(Cc1ccc2c(c1)OCO2)C(=O)N1CCCC1 (stereo unspecified) | 0.5 | · | -20.8 | · | · | · | · | · | ·
CCC1CCCCN1CCCNC(=O)Cn1c(=O)c2cccn2c2cccnc21 (stereo unspecified) | -7.0 | 69.3* | -10.7 | 10.0 | -20.3 | 19.6 | 23.6 | 2.0 | 15.2
O=C(c1cc2sccc2n1Cc1ccccc1)N1CCN(c2nc3ccccc3s2)CC1 | 4.8 | 57.9* | 27.3 | 19.0 | 42.3 | 10.8 | 67.8* | 33.0* | -17.6
Cc1cccc(NC(=O)Cn2cc(C(=O)C3CC3)c3ccccc32)c1C | 18.3 | 79.9* | 21.9 | -5.5 | 25.4 | 1.0 | 83.4* | 33.3* | -13.4
COc1ccc(Cn2c(/C=C/c3ccccc3)nc3ccccc32)cc1 | -55.0 | -130.1 | -56.2 | -109.6 | -86.4 | -104.0 | · | · | ·
CCOC(=O)CC[C@H]1CC[C@]2(CCCN(C(=O)C3CCCC3)C2)O1 | 17.3 | · | -11.3 | · | · | · | · | · | ·
Cc1c(C(=O)NCC(c2ccco2)N2CCCC2)sc2ccccc12 (stereo unspecified) | -18.5 | 3.9 | 8.9 | -2.0 | -42.8 | 2.0 | · | · | ·
C[C@@H](CO)N(Cc1cn(Cc2ccccc2)nn1)S(=O)(=O)c1ccc(F)cc1Br | 17.1 | · | 4.6 | · | · | · | · | · | ·
CC(C)CC(=O)NC(NCC1CCCO1)C(Cl)(Cl)Cl (stereo unspecified) | 7.2 | 88.3* | 1.4 | 2.3 | -11.3 | -14.2 | 8.2 | 9.2 | -10.5
COc1ccc(CC(=O)Nc2cccc(S(=O)(=O)N3CCCCCC3)c2)cc1OC | 23.2 | 52.7 | 78.8* | 27.1 | 28.7 | 51.2 | 49.4* | 25.7* | 22.3
O=C(CCc1ccccc1)N[C@H]1[C@@H](OC(=O)c2ccc([N+](=O)[O-])cc2)CCC[C@]12C(=O)N(Cc1ccccc1)c1ccccc12 | 10.7 | · | -15.2 | · | · | · | · | · | ·
Cc1cccc(-c2noc(CCC(=O)NCc3ccco3)n2)c1 | -2.5 | -0.1 | -4.5 | 5.2 | -14.6 | 2.7 | · | · | ·
Cc1nc(NC(=O)C(C)(C)C)sc1-c1nc(N)sc1-n1cc(-c2ccccc2)nn1 | -18.1 | · | 4.7 | · | · | -37.9 | · | · | ·
Cc1c(Cl)cccc1NC(=O)CCN1CCN(CCO)CC1 | -18.9 | -1.9 | 3.9 | -16.4 | -3.4 | 9.1 | · | · | ·
O=C(N[C@@H]1C/C=C\C[C@@H](CC(=O)N(CCO)Cc2ccccc2)C(=O)NC[C@H](c2ccccc2)OC1=O)OCC1c2ccccc2-c2ccccc21 | -27.8 | 59.1* | 2.4 | -16.5 | -4.5 | -20.2 | 61.5* | 22.8 | 16.4
COc1ccc(/C(C)=N/NC(=O)Cc2cc(=O)[nH][nH]2)cc1OC | -33.0 | · | -14.1 | · | · | · | · | · | ·
N#CCC[C@@H]1CC[C@]2(CCCN(C(=O)c3ccco3)C2)O1 | 12.4 | · | -17.2 | · | · | · | · | · | ·
COc1ccc(CCN2CC(C(=O)NCCc3ccc(C(F)(F)F)cc3)CCC2=O)cc1 (stereo unspecified) | -1.0 | 51.9 | 1.8 | -18.4 | -7.5 | -19.9 | 9.3 | 17.0 | -53.0
CC(=O)Nc1nonc1-c1nc2ccccc2n1Cc1ccccc1 | -62.5 | 11.2 | -18.7 | -33.1 | -8.5 | -32.9 | · | · | ·
COc1ccccc1NC(=O)Cn1cc(C(=O)c2ccco2)c2ccccc21 | -3.9 | 56.0* | -11.0 | 3.4 | 8.8 | -7.1 | 69.1* | 38.2* | 30.7*
COC(=O)Cc1[nH]n(-c2nc3ccccc3s2)c(=O)c1C(C)=Nc1ccc(C)cc1 | 10.6 | 90.2* | 6.3 | 4.8 | 44.5 | -18.1 | 93.6* | 13.8 | 106.2*
O=C(O)c1cccc(N/N=C/c2sc(N3CCOCC3)nc2-c2ccccc2)c1 | -64.2 | -84.8 | -9.7 | -121.2 | -75.1 | -89.0 | · | · | ·
SMILES | SRC2 inh | Gli-Sufu block | NR2F2 inh | NCOA1 inh | NCOA3 inh | LRH-1 inv ag | Gli-Sufu confirm | SufuKO cytotox | Wnt3a counter
O=C(CN1CCc2onc(-c3cccc(-n4cc(CO)nn4)c3)c2C1=O)N1CCOCC1 | 0.5 | · | 0.8 | · | · | · | · | · | ·
CN(C)P(=O)(Nc1cccc2ccccc12)Nc1cccc2ccccc12 | 7.6 | 51.0 | 6.3 | -16.3 | -8.6 | 16.7 | 29.0 | 16.2 | -34.0
FC(F)(F)c1cccc(Nc2cc(-c3ccccc3)nc3ncnn23)c1 | -1.4 | -0.9 | 13.0 | -6.4 | 33.9 | -8.6 | · | · | ·
CCCCCCCCN1CN2Cc3ccccc3C2CS1(=O)=O (stereo unspecified) | 8.4 | · | 0.1 | · | · | · | · | · | ·
Cc1ccc2nc(/C(C#N)=C\c3ccc(N4CCCCC4)c([N+](=O)[O-])c3)[nH]c2c1 | -14.6 | 50.0 | 14.8 | -41.6 | -39.2 | -37.5 | 35.8 | 9.6 | -78.5
CCC(C)[C@H]1CN=C(N)N1CCc1cccc2ccccc12 (stereo partly specified) | 23.1 | 62.4* | 0.4 | -10.3 | 19.9 | 3.2 | 66.5* | 23.9 | 7.5
COc1ccc(N2CCN(C(=O)Oc3ccc([N+](=O)[O-])cc3)CC2)cc1 | 14.1 | · | 12.2 | · | · | 11.3 | · | · | ·
COC(=O)c1ccc(-c2ccc(OC)c([C@H]3[C@H]4C=CC[C@@H](C)[C@@H]4C(=O)N3Cc3ccccc3)c2)cc1 | -17.2 | 53.9 | 10.7 | 6.9 | -8.9 | 15.6 | 50.2* | 37.6* | -2.1
O=C(Nc1ccc(F)cc1F)N1CCCN(c2ccc(C(F)(F)F)cn2)CC1 | 6.2 | 7.2 | 33.2 | 16.7 | 29.2 | 15.8 | · | · | ·
CC(C)OP(=O)(Nc1cccc2ccccc12)OC(C)C | -3.2 | 34.2 | 7.6 | 4.2 | 19.9 | -11.9 | · | · | ·
CCN(CC)c1ccc(/C=N/NC(=O)c2c(Cl)cnn2C)c(O)c1 | 13.4 | 87.4* | -33.1 | 21.9 | 75.8* | 42.2 | 67.5* | 33.5* | 58.7*
CCOC(=O)c1sc(NC(=O)c2cc(-c3ccccc3)nc3ccccc23)c(C#N)c1C | -8.4 | 53.0 | -5.5 | -14.7 | -5.0 | -4.8 | 73.8* | 11.4 | 65.3*
NNC(=O)c1cc2ccccc2cc1O | 70.5* | 60.7* | 27.2 | 54.8 | 62.0* | 25.3 | 72.0* | 6.3 | 83.5*
CC[N+](CC)(CC#Cc1ccccc1)CC#Cc1ccccc1 | 4.5 | 67.8* | 10.3 | 6.3 | 25.2 | 11.8 | 71.4* | 22.0 | 18.6
CC(C)Sc1nc(-c2ccccc2)cc(=O)[nH]1 | 13.5 | 69.0* | 3.9 | -28.6 | -35.8 | 11.3 | 22.1 | 3.7 | 3.2
